Screens as filed in PubChem.
PglD inh – inhibitors of Campylobacter jejuni PglD acetyltransferase; purified PglD enzyme, DTNB colorimetric CoA detection; actives 0.098% (n = 360,000); inhibition, % at 12.5 µM; in the data active means inhibition above about 16%, passing the limit was not always enough
ERp5 block – ERp5 (human) disulfide isomerase inhibition; actives 0.05% (n = 350,000); inhibition, % at 9.99 µM; Q15084; AID 651711; ERp5 insulin aggregation, absorbance 650 nm, 90 min;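 active means mean replicate inhibition above about 25%, with every replicate also reaching it, limit read from the data, passing the limit was not always enough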
PDI inh – inhibitors of human protein disulfide isomerase; P07237; PDI insulin aggregation turbidity, A650, 90 min; inhibition, % at 10 µM; actives 0.052% (n = 350,000); AID 588391;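 active means mean inhibition across replicates of 30% or more, whatever share of single replicates reach that level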
ARNT TACC3 PPI – disrupts binding between human ARNT and TACC3. Q9Y6A5. inhibition, % at 9.99 µM. AID 623870. AlphaScreen His-ARNT PAS-B/GST-TACC3 binding, luminescence; TACC3 fragment carries E629A point mutation. actives 0.66% (n = 390,000);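 active means mean inhibition of replicates at least 50% and at least half of replicates each reaching 50%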
ALR H2O2 inh – inhibitors of human sulfhydryl oxidase ALR; inhibition, % (test concentration not listed); actives 3.8% (n = 290,000); purified ALR, DTT oxidation, H2O2 HRP-luminol luminescence; AID 485317; P55789;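 active means mean replicate inhibition above about 79%, with every replicate also reaching it, limit read from the data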
Target sequence (P55789 whole entry, looked up): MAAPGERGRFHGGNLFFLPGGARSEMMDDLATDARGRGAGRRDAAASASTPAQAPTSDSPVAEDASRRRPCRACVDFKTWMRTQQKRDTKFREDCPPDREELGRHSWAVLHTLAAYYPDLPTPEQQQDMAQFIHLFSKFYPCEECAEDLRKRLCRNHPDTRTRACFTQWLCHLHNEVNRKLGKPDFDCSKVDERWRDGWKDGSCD
NRP1-CendR mod – alters CendR peptide binding to human NRP-1; actives 0.85% (n = 360,000); FAM-RPARPAR peptide binding to NRP-1, fluorescence polarization; O14786; inhibition, % at 25 µM;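 active means inhibition or corrected inhibition above about 18%, plus a signal ratio from 0.5 to 1.5, limit read from the data, passing the limit was not always enough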
Numbers stand for hits; - = inactive; ? = inconclusive; . = no result given; ! = a repeat was not active. This is one part of a sample in which hits are shown more often than they occur.

SMILES	PglD inh	ERp5 block	PDI inh	ARNT TACC3 PPI	ALR H2O2 inh	NRP1-CendR mod
COc1cc(/C=N/Nc2ccc(C(=O)O)cc2)ccc1O	.	-	-	.	99.2	-
CCCc1nn2c(N)c(/C=C3\C=Nc4ccccc43)c(=O)nc2s1	-	-	-	-	92!	-
Cc1ccsc1/C=N\NC(=O)c1cc(C(C)(C)C)[nH]n1	.	-	-	-	89	-
C[C@@H]1CN([C@@H](C)CO)C(=O)c2cc(C#CC3(O)CCCC3)cnc2O[C@H]1CN(C)C(=O)Cc1ccncc1	-	-	.	-	.	.
O=C(CSc1nc2[nH]ncc2c(=O)[nH]1)Nc1cccc(Cl)c1	.	-	-	-	-	-
O=C(CCC(=O)c1cccs1)NNC(=O)c1ccccc1Cl	-	-	-	-	.	27
CCOC(=O)c1cc(NCc2cccs2)ccc1N1CCOCC1	-	-	-	-	99	-
O=C(CSc1ncnc2ccccc12)Nc1ccc2c(c1)OCCO2	.	-	-	-	94.8	-
C[C@@H]1CN([C@@H](C)CO)C(=O)c2cccc(NC(=O)Nc3ccc(C(F)(F)F)cc3)c2O[C@@H]1CN(C)C(=O)NC1CCCCC1	-	-	.	-	.	.
CCN(CC)c1ccc(/C=C2\CCC(/C=N/NC(=O)c3ccc(=O)n(C)c3)=C2N2CCOCC2)cc1	.	-	-	.	100	-
COC(=O)CSC1=NS(=O)(=O)c2ccccc21	.	.	-	-	100	-
CCCc1cn(CC[C@@H]2CC[C@H](NC(=O)Nc3ccccc3F)[C@H](CO)O2)nn1	-	-	.	-	.	.
Cc1cc2c3c(c1)C1(C(=O)N3C(C)(C)CC2C)C(C#N)=C(N)Oc2n[nH]c(C)c21 (stereo unspecified)	.	.	38	-	-	-
COc1cc(/C=C/C(=O)OCC(=O)NCc2ccc(F)cc2)ccc1O	-	-	-	.	.	-
CCOC(=O)/C(=C\c1cccc(O)c1)c1nc2sc(C)c(C)c2c(=O)[nH]1	.	-	-	-	97.5	-
CC(=O)Nc1ccc(NC(=O)CSCc2ccccc2Cl)cc1	-	-	-	-	?	-
Oc1cc(NCCc2cccnc2)cc2cccnc12	-	-	-	73	-	-
N/C(=N\O)c1cn(Cc2ccccc2Cl)c2ccccc12	-	-	-	-	99	-
CN(C)c1ccc2c(c1)[C@@H]1C[C@@H](CC(=O)NCc3ccc(-c4ccccc4)cc3)O[C@H](CO)[C@@H]1O2	-	.	.	-	.	.
COc1ccc(N2CCN(c3ncnc4c3[nH]c3ccccc34)CC2)cc1	.	.	-	-	-	-
C[C@@H]1CN([C@H](C)CO)C(=O)c2cccc(NC(=O)C3CCOCC3)c2O[C@H]1CN(C)Cc1ccc2c(c1)OCO2	-	-	.	.	.	.
Cc1noc(C)c1NC(=O)N[C@H]1CC[C@@H](CC(=O)NCCCN(C)C)O[C@H]1CO	-	-	.	-	.	.
COc1cccc(C(NC(C)=O)c2nc(-c3ccc4ccccc4c3)cs2)c1 (stereo unspecified)	-	-	-	.	.	-
O=C1OCC(CO)(CO)N=C1NNc1ccc(Cl)c(Cl)c1	-	-	-	-	100	-
Cc1ccc(S(=O)(=O)N(C)C[C@@H]2Oc3c(NC(=O)Nc4ccc(F)cc4)cccc3C(=O)N([C@@H](C)CO)C[C@@H]2C)cc1	-	-	.	-	.	.
SMILES	PglD inh	ERp5 block	PDI inh	ARNT TACC3 PPI	ALR H2O2 inh	NRP1-CendR mod
Cn1cnc2cc(NCc3ccccc3Cl)ccc21	-	-	-	-	90	-
Cc1sc2nc(CSc3cccc(C(F)(F)F)c3)[nH]c(=O)c2c1C	.	-	-	-	-	-
Cc1cc(C)c(C(=O)N2CCCC(Nc3ccc(F)cc3)C2)o1 (stereo unspecified)	-	-	-	-	99	-
O=C(NC1=NCCS1)c1csc2ccccc12	-	.	-	-	98	-
COc1cccc(/C=N/N2CCOCC2)c1O	.	-	-	-	-	-
Cc1cc2c3c(c1C)C1(C(=O)N3C(C)(C)CC2C)C(C#N)=C(N)Oc2n[nH]c(C)c21 (stereo unspecified)	-	-	-	.	-	-
C[C@@H]1CN([C@@H](C)CO)C(=O)c2cccc(NC(=O)Nc3ccc(F)cc3)c2O[C@H]1CN(C)Cc1ccc(C(=O)O)cc1	-	-	.	-	.	.
COc1cccc(N2CCC(N3CCN(C)C(CCO)C3)CC2)c1 (stereo unspecified)	-	-	-	-	94	-
CCCCCC(=O)NC(NC(=S)Nc1ccc(S(N)(=O)=O)cc1)C(Cl)(Cl)Cl (stereo unspecified)	-	.	-	-	-	-
Cc1onc(-c2ccccc2Cl)c1C(=O)NC1CCS(=O)(=O)C1 (stereo unspecified)	-	-	-	-	96	-
COc1cccc(CNc2ccc3[nH]c(=O)[nH]c3c2)c1OCc1ccccc1	-	.	-	-	99	-
O=C(NCCCn1ccnc1)Nc1ccc(Cl)cc1	.	.	-	-	-	-
Cc1[nH]c2c(Cl)cccc2c(=O)c1CN1CCCC1	-	.	-	-	-	20
COc1cc(C(=O)NCC(c2cccnc2)N2CCN(C)CC2)cc(OC)c1OC (stereo unspecified)	-	.	-	-	-	-
CC1CCCC(C)N1S(=O)(=O)c1ccc(Cl)cc1 (stereo unspecified)	-	-	-	-	-	-
COc1ccc2nc(Nc3ccccc3)sc2c1	-	-	-	-	94	-
CC(=O)Oc1cc(O)c2c(c1)OC(c1ccc(OC(C)=O)c(OC(C)=O)c1)C(OC(C)=O)C2=O (stereo unspecified)	-	-	-	-	89	-
NC(=O)C1=C[C@@H](c2ccc(Br)cc2)C[C@@H](OCc2ccc(CO)cc2)O1	-	-	-	-	.	-
CCCN1C[C@@H](C)[C@@H](OC)CN(C)C(=O)c2ccc(NC(=O)C3CCOCC3)cc2OC[C@@H]1C	-	-	.	-	.	.
COc1ccccc1NC(=O)N1C[C@H]2[C@@H](c3ccccc31)[C@@H](CO)N2C(=O)c1ccccc1	-	-	.	-	.	.
O=[N+]([O-])c1ccc(O)c(-c2nc(-c3ccccc3)c(-c3cccs3)[nH]2)c1	-	.	-	-	-	-
Cc1cc(Oc2ncccc2[N+](=O)[O-])c2cc(Cl)ccc2n1	.	-	-	-	97	-
CCNC(=O)[C@@H]1[C@@H](CO)[C@@H]2Cn3c(ccc(-c4cccc(F)c4)c3=O)[C@H]1N2C(=O)c1ccccn1	-	-	.	-	.	.
Cc1ccc(-n2c(SCC(=O)Nc3ccc(Cl)cc3)nc(O)cc2=O)cc1	-	-	-	-	94	-
